Screens: PubChem BioAssay, National Center for Advancing Translational Sciences (NCATS)
D1 antag: human D1 dopamine receptor antagonism. AID 504652. activity change, negative = inhibition, % at 10 µM. 3.2% of 360,000 active. HEK293 TREx D1 cells, calcium flux, dopamine EC80; stronger effect = lower value; in the data active = activity change below about -30%
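Allosteric or orthosteric antagonism assessed as attenuation of the calcium response to EC80 dopamine, added 180 s after compound, in induced HEK293 Trex D1 cells loaded with no-wash calcium dye.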
Glioma ERSR ind: induces the endoplasmic reticulum stress response in human glioma cells; Potency, µM, most hits filed as activators; 0.02% of 420,000 active; U87-MG GRP78 promoter luciferase reporter, 16 h; also: series mostly up to about 76 µM; nearly all actives have a fitted effect of over 35% in size
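ERSR induction read as luciferase luminescence (Bright-Glo, 10 min at room temperature) in stably transfected human U87-MG glioma cells exposed to compounds for 16 h, using GRP78 as sensor.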
TRHR agonist-1: agonists of human TRH receptor. TRHR cells, calcium flux fluo-8, FDSS agonist mode. activation, % at 2 µM. 0.18% of 360,000 active. AID 493084; in the data active = activation above about 30%
Target sequence (P34981 whole entry, looked up): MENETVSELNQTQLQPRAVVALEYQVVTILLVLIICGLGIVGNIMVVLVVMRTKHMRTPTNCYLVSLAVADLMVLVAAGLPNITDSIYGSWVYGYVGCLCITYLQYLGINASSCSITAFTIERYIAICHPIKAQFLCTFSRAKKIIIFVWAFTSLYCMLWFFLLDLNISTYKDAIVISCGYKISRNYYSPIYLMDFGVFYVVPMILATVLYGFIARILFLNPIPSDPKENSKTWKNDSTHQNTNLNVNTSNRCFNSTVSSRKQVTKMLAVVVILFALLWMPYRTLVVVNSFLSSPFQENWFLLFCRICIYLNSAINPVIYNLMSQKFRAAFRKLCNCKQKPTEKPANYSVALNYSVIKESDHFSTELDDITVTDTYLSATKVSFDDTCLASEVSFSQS
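TRHR-expressing cells, plated overnight in medium with 10% serum, were loaded with fluo-8 calcium dye at room temperature. After a 10 s baseline, library compound was pin-added and calcium release was recorded kinetically (ex 480/em 530) as agonist response.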
D1 PAM: potentiators of human D1 dopamine receptor; AID 504651; 0.036% of 360,000 active; potentiation, % at 10 µM; P21728; HEK293 TREx D1 cells, calcium flux, dopamine EC20 potentiation; in the data active = potentiation above about 30%
TRHR enhancer-1: TRH receptor (human) allosteric enhancement. P34981. TRHR cells, fluo-8 calcium fluorescence, EC20 TRH enhancement. enhancement, % at 2 µM. 0.66% of 360,000 active. AID 493056; in the data active = enhancement above about 30%
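TRHR-expressing cells loaded with fluo-8 calcium dye were read kinetically (ex 480/em 530) during compound addition, then stimulated with an EC20 of TRH (10 nM final). Enhancement of the Gq-mediated intracellular calcium response was scored.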
D1 agonist: human D1 receptor agonism; P21728; HEK293 T-REx D1 cells, calcium flux, agonist mode; activation, % at 2 µM; 1% of 360,000 active; AID 504660; in the data active = activation above about 30%
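Agonism was scored from calcium flux recorded over 180 s (1 read/s) after pintool compound addition, following a 10-cycle baseline. Cells were inducible force-coupled HEK293 TREx D1, plated overnight at 30 C and loaded with no-wash calcium dye.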
TRHR enhancer-2: human TRH receptor allosteric enhancement confirmation. shares compounds with TRHR enhancer-1. TRH receptor cell assay, enhancer confirmation qHTS. activity change, negative = inhibition, % at 46.1 µM. 970 tested, under 10 active. AID 493076;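 also: compound effect scored on response to added TRH at EC20 of 10 nM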
TRHR agonist-2: confirmation of human TRH receptor agonists. shares compounds with TRHR enhancer-1. TRHR-expressing cells, agonist activation read-out. Potency, µM (series often up to 46.1 µM), hits mostly activators. 8% of 970 active. AID 493078; also: nearly all actives have a fitted effect of over 75% in size
Of the large screens only hits and unclear results are named; the others gave an inactive call (follow-up assays come after a bar, where shown). Rows were chosen to be rich in hits. Some 4% of all compounds tested hit in one or more screens of this group. Unless noted, calls follow the shape of the dose curve; as a rule, active = well fitted curve in the direction sought with a large enough effect; inconclusive = small, poorly fitted or top-dose-only effect, or another doubt; inactive = no such curve, though single readings can be large; an effect the other way counts as inactive or inconclusive.

CCn1cc(CN2CCCC(C(=O)Nc3cccc(-n4cccn4)c3)C2)c(C)n1 (stereo not given)	none
Cc1ccccc1C1(CC(=O)N2CCCC2c2nccs2)CC(=O)N(C2CCCC2)C1=O (stereo not given)	none (no result: D1 antag, TRHR agonist-1, D1 PAM, TRHR enhancer-1, D1 agonist)
CN(CC(=O)NCc1ccncc1)S(=O)(=O)c1ccc2ccccc2c1	none
Cc1ccccc1NC(=S)N(CCN(C)C)C(C)c1cccnc1 (stereo not given)	TRHR enhancer-1 43.1 | TRHR enhancer-2 inactive | TRHR agonist-2 inactive
O=S(=O)(Nc1c(Br)cc(Br)c2cccnc12)C1CCCCC1	none
Cc1cccc(/C=N/NC(=O)c2ccc(F)cc2)n1	none
CN1CC(=O)N/C1=N\C(=O)Nc1ccc(O)cc1	TRHR enhancer-1 54 | TRHR enhancer-2 inactive | TRHR agonist-2 inactive
NC(=O)CN1CCOCCOCCN(CC(N)=O)CCOCCOCC1	TRHR enhancer-1 54.7 | TRHR enhancer-2 inconclusive | TRHR agonist-2 inactive
Cc1ccccc1N=Nc1c(C)[nH]n(-c2ccccc2)c1=O	none
CCCn1c(N)c(C(=O)CSc2nncs2)c(=O)[nH]c1=O	TRHR enhancer-1 41.0 (no result: D1 PAM) | TRHR enhancer-2 inactive | TRHR agonist-2 inactive
Cc1[nH]nc2c1C(c1c[nH]c3ccccc13)C(C#N)=C(N)O2 (stereo not given)	TRHR enhancer-1 51.4 | TRHR enhancer-2 inactive | TRHR agonist-2 inactive
O=C(OCn1nnc2ccccc2c1=O)c1cc2ccccc2o1	D1 antag -31.7
O=C(NCCCN=C1NS(=O)(=O)c2ccccc21)c1ccc(F)cc1	TRHR enhancer-1 58 | TRHR enhancer-2 inactive | TRHR agonist-2 inactive
COc1ccc(-c2cc(C(F)(F)F)nc(SCC(=O)NCc3ccc(Cl)cc3)n2)cc1	TRHR enhancer-1 59.7 | TRHR enhancer-2 inactive | TRHR agonist-2 inactive
COC(=O)c1cc2sccc2n1CC(=O)Nc1cccc(SC)c1	TRHR enhancer-1 44.9 | TRHR enhancer-2 inactive | TRHR agonist-2 inactive
CCNC(=O)c1c(NC(=O)COc2ccc(F)cc2)sc2c1CCCC2	none
CC(C)Oc1ccc(C2CC(=O)N(c3cccc(Br)c3)C2=O)cc1 (stereo not given)	none
O=C1CN(C(=O)c2cccs2)c2ccccc2N1	none
Cc1ccc(C)c(NC(=O)C2CCCN(S(=O)(=O)c3c(C)nn(C)c3C)C2)c1 (stereo not given)	TRHR agonist-1 30.2 | TRHR enhancer-2 inactive | TRHR agonist-2 inactive
Cn1nc(C(=O)OCC(=O)Nc2ccc(Cl)cc2Cl)c2ccccc2c1=O	TRHR enhancer-1 42 | TRHR enhancer-2 inactive | TRHR agonist-2 inactive
Cc1ccc(/C=C/c2nc3ccccc3[nH]2)o1	TRHR enhancer-1 46 | TRHR enhancer-2 inconclusive | TRHR agonist-2 inactive
CCn1c(-c2ccccc2F)nc2cc(C(=O)NCc3ccc(C)o3)cc(NC(C)=O)c21	none (no result: D1 antag, TRHR agonist-1, D1 PAM, TRHR enhancer-1, D1 agonist)
Cc1ncoc1C(=O)N1CCCC(CCC(=O)NCc2ccccc2F)C1 (stereo not given)	TRHR enhancer-1 45 | TRHR enhancer-2 inactive | TRHR agonist-2 inactive
COc1ccc(C(=O)OCC(=O)NCC2CCCCC2)cc1F	TRHR enhancer-1 41.4 | TRHR enhancer-2 inactive | TRHR agonist-2 inactive
COc1ccc(N2CCN(C(=O)CN(c3cccc(OC)c3)S(=O)(=O)c3ccccc3)CC2)cc1	none
O=C(Nc1ccccc1)N1CCCC(CNS(=O)(=O)Cc2ccccc2)C1 (stereo not given)	none
NC(=O)c1oc2ccccc2c1NC(=O)CN1CCCCC1	none
COc1ccc(Cn2nnnc2C(c2ccccc2)N2CCN(C3CCCC3)CC2)cc1 (stereo not given)	TRHR enhancer-1 47.5 | TRHR enhancer-2 inactive | TRHR agonist-2 inactive
CCO[C@H]1OC(C(=O)N2CCN(Cc3ccc4c(c3)OCO4)CC2)=C[C@@H](c2ccc(Br)cc2)[C@@H]1CCCO	TRHR enhancer-1 49 | TRHR enhancer-2 inactive | TRHR agonist-2 inactive
CC(C)CCNC(=O)NC(=O)CSc1nnc(-c2ccccc2Br)o1	TRHR enhancer-1 42.5 | TRHR enhancer-2 inactive | TRHR agonist-2 inactive
COc1ccc(OC)c(NC(=O)CN(c2ccc(C)cc2)S(=O)(=O)c2c(C)n[nH]c2C)c1	none
N#Cc1ccc(/C=C2/C=Cc3ccccc32)cc1	none (no result: D1 antag, TRHR agonist-1, D1 PAM, TRHR enhancer-1, D1 agonist)
CCC(Oc1ccccc1OC)C(=O)N1CC(=O)Nc2ccccc21 (stereo not given)	none
Cc1cccc(/C(N)=N/OC(=O)CCc2ccccc2)c1	none
CN(CC(=O)Nc1ccccc1Br)C(=O)CN1CCN(Cc2ccc(Cl)cc2)CC1	none
CCOc1ccc(N=C2NC(=O)C(CC(=O)O)S2)cc1 (stereo not given)	TRHR enhancer-1 53.2 | TRHR enhancer-2 inactive | TRHR agonist-2 inactive
NC(=O)COc1ccc(/C=C2\C(=O)ON=C2c2ccccc2)cc1	none
N#Cc1nc(Nc2cccc([N+](=O)[O-])c2)nc(NC2CCCC2)n1	none (no result: Glioma ERSR ind)
OCC1OC(C#Cc2ccccc2)C=CC1O (stereo not given)	none (no result: D1 antag, TRHR agonist-1, D1 PAM, TRHR enhancer-1, D1 agonist)
CCN(Cc1ccncc1)Cc1nc(-c2ccc(C(=O)OC)cc2)no1	none
CC1Cc2ccccc2N1C(=O)CSc1nnc2sc3ccccc3n12 (stereo not given)	TRHR enhancer-1 62.5 | TRHR enhancer-2 inactive | TRHR agonist-2 inactive
COc1ccc2c(C)c(C(=O)N3CCN(Cc4ccccc4)CC3)oc2c1	TRHR enhancer-1 70 | TRHR enhancer-2 inconclusive | TRHR agonist-2 inactive
C#CCn1cccc(C(=O)Nc2ccc(OC)cc2)c1=O	TRHR enhancer-1 45 | TRHR enhancer-2 inactive | TRHR agonist-2 inactive
CCOC(=O)c1cc(-c2csc(-c3ccc(C(C)(C)C)cc3)n2)on1	TRHR enhancer-1 44.3 | TRHR enhancer-2 inactive | TRHR agonist-2 inactive
O=c1c2cc3c(cc2n(Cc2ccc(Cl)cc2)c(=O)n1Cc1nc(-c2ccccc2)no1)OCO3	none
COC(=O)c1c(-c2ccc(Cl)cc2)noc1N1CCN(c2ccc(F)cc2)CC1	none
Cc1ccc(-c2c3c(=O)n(C)c(=O)n(C)c3c3cnc4ccccc4n23)cc1	TRHR enhancer-1 59 | TRHR enhancer-2 inactive | TRHR agonist-2 inactive
CCOc1cc(/C=C/C(=O)Nc2ccc(C(=O)NCCN(CC)CC)cc2)ccc1OCC(C)C	D1 antag -41, TRHR enhancer-1 42 | TRHR enhancer-2 inactive | TRHR agonist-2 inactive
COc1ccc2nc3ccccc3nc2c1	TRHR enhancer-1 48.9 | TRHR enhancer-2 inactive | TRHR agonist-2 inactive
O=C(CSc1nnc(-c2ccccc2)c(-c2ccccc2)n1)NCc1ccco1	TRHR enhancer-1 61.5 | TRHR enhancer-2 inactive | TRHR agonist-2 inactive
Cc1noc(C)c1CSc1nnc2sc3ccccc3n12	TRHR enhancer-1 43.4 | TRHR enhancer-2 inactive | TRHR agonist-2 inactive
